From PubChem
C8 TRAIL sens – sensitizes caspase-8 expressing cells to TRAIL | NB7+C8 cells + TRAIL, ATPlite viability luminescence | inhibition (viability loss, TRAIL sensitization), % at 10 µM | hit rate 1% among 360,000;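 active means compounds causing at least 50% loss of cell viability in the single-dose screen, relative to plate controls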
SENP7 inh – SENP7 protease inhibition. Q9BQF6. recombinant SENP7, Z-RLRGG-aminoluciferin luminescence, 40 min. inhibition, % at 5 µM. hit rate 1.5% among 330,000. AID 434973;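 active means inhibition above about 50% at the single test dose, limit read from the data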;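 further: plate controls were DMSO with enzyme for no effect and no enzyme buffer wells for full effect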
PPC-1+TRAIL kill – kills PPC-1 cancer cells in the presence of TRAIL; PPC-1 cells + TRAIL, ATPLite viability luminescence; cell killing (% activity), % at 4 µM or 5 µM; hit rate 0.41% among 220,000;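 active means cell killing above 50% in the first pass at 4 µM, then a duplicate retest at 5 µM averaging 50% or more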;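 further: plate controls were cells with TRAIL plus DMSO for no effect and medium-only wells lacking cells for full effect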
SENP8 block-1 – inhibitors of human SENP8 protease. Q96LD8. recombinant SENP8, Nedd8 substrate fluorescence. inhibition, % at 20 µM. hit rate 0.64% among 360,000; in the data active means inhibition mostly above about 40%, no sharp cut-off; inactive means mostly below about 27%
SENP8 block-2 – SENP8 protease inhibition; Q96LD8; purified SENP8, Z-RLRGG-aminoluciferin cleavage, luminescence; inhibition, % at 10 µM; hit rate 1.2% among 330,000; AID 2540; in the data active means inhibition above about 50%
SENP6 block – inhibitors of human SENP6 protease | inhibition, % at 10 µM | Recombinant SENP6 catalytic domain, aminoluciferin luminescence | Q9GZR1 | hit rate 1.8% among 330,000;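 active means inhibition above about 50% at the single tested dose, limit read from the data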;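 further: plate controls were DMSO wells with enzyme for no effect and DMSO wells lacking enzyme for full effect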
Target sequence (Q9GZR1 628-1112 limits assumed): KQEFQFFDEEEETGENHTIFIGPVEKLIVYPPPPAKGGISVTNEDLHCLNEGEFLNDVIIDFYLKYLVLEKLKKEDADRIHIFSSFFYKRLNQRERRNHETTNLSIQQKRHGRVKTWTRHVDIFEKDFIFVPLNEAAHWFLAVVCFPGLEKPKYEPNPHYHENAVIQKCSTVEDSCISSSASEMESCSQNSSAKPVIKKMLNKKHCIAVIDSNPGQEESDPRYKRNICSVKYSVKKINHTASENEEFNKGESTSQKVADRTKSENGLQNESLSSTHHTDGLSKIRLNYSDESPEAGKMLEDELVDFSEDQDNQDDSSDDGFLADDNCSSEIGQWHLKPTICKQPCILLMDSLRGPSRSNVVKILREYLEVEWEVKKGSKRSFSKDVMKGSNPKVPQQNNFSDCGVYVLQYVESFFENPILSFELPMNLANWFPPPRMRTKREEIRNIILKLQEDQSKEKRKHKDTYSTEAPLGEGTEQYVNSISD
PPC-1 tox – kills PPC-1 cells; shares compounds with PPC-1+TRAIL kill; PPC-1 viability, ATPlite luminescence, overnight; cytotoxicity, % at 5 µM; hit rate 50% among 1,200;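 active means reconfirmed compounds whose average cytotoxicity reaches 50% or more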;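 further: 0% = DMSO-treated cells and 100% = wells holding medium but no cells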
SENP8 confirm – human SENP8 inhibition, confirmed; hit rate 40% among 6,200; shares compounds with SENP7 inh; inhibition, % at 12.5 µM; Recombinant SENP8, Z-RLRGG-aminoluciferin luminescence, 60 min; AID 488912;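 active means mean inhibition across replicates above about 50%, limit read from the data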
SENP6 confirm – human SENP6 inhibition, confirmed | shares compounds with SENP7 inh | AID 488915 | hit rate 58% among 6,200 | recombinant SENP6, Z-RLRGG-aminoluciferin luminescence | inhibition, % at 12.5 µM
SENP7 conf – human SENP7 inhibition, confirmed; shares compounds with SENP7 inh; recombinant SENP7, Z-RLRGG-aminoluciferin luminescence, 40 min; inhibition, % at 12.5 µM; hit rate 69% among 6,200
Casp3 SENP sel – inhibits human caspase-3 in SENP selectivity test; shares compounds with SENP7 inh; purified caspase-3, Z-DEVD-aminoluciferin luminescence, 60 min; inhibition, % at 12.5 µM; hit rate 60% among 6,200; AID 488918;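 active means mean inhibition above about 50%, limit read from the data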;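 further: plate controls were enzyme with DMSO for no effect and wells without caspase-3 for full effect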
Luc interf – luminescence interference (SENP counter-screen); shares compounds with SENP7 inh; hit rate 39% among 6,200; inhibition, % at 12.5 µM; Pre-incubated SENP8/Z-RLRGG-aminoluciferin, luciferase luminescence interference;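 active means mean inhibition above about 50% when retested at one dose, limit read from the data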;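 further: plate controls were DMSO wells with completed reaction for no effect and substrate without enzyme for full effect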
Starred values were filed as active, the others as inactive; i = inactive; nt = no result given. Compounds with a hit are over-represented: about 3% of the library has one in this group of screens.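 How the source made its calls, unless noted: active means mean inhibition above about 50% in the one-dose retest (limit read from the data); inactive means the rest.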

SMILES	C8 TRAIL sens	SENP7 inh	PPC-1+TRAIL kill	SENP8 block-1	SENP8 block-2	SENP6 block	PPC-1 tox	SENP8 confirm	SENP6 confirm	SENP7 conf	Casp3 SENP sel	Luc interf
O=C1c2ccccc2C(=O)C1c1ccc2ccccc2n1	84*	99*	84*	19	81*	81*	80*	10	34	42	30	20
Cc1nc2ccc([N+](=O)[O-])cc2[nH]1	-8	3	-10	-6	1	-13	nt	nt	nt	nt	nt	nt
C/C(=N\NC(=O)c1ccc2c(c1)OCCO2)c1ccccc1	48	96*	65*	16	86*	89*	64*	2	87*	99*	94*	82*
O=c1c2ccccc2nnn1CSc1ccc2ccccc2n1	-12	9	4	21	5	-1	nt	nt	nt	nt	nt	nt
O=C1c2ccccc2-c2nnc(-c3ccc(O)cc3)cc21	50	100*	69*	5	96*	99*	64*	95*	94*	101*	96*	16
CCn1c(/C=C/c2ccccc2)nc2ccccc21	72*	92*	66*	-270	85*	97*	68*	94*	94*	101*	94*	95*
O=C(CCn1cnc2ccccc2c1=O)Nc1cccc(Cl)c1	10	-3	-18	10	1	1	-35	nt	nt	nt	nt	nt
O=C(CSc1n[nH]c(=O)n1Cc1ccccc1)Nc1ccc(F)c(F)c1F	-9	-4	nt	-2	0	-14	nt	nt	nt	nt	nt	nt
COc1cccc2c1C(=O)O/C2=C/c1ccc2c(c1)OCO2	63*	98*	38	i	88*	19	41	22	19	22	74*	-11
CCN(CC)C(=O)CSc1ncnc2c(-c3cccs3)nsc12	11	35	4	i	21	57*	4	15	8	7	8	-4
CCOc1ccc(-c2cn3ccccc3n2)cc1	84*	72*	91*	-410	66*	49	89*	86*	85*	96*	90*	84*
CCOc1ccc(N/C(N)=N/c2nc(CSc3nnnn3-c3ccccc3)cc(=O)[nH]2)cc1	3	7	6	2	3	25	nt	nt	nt	nt	nt	nt
CCc1ccc(NC(=O)c2cnn3ccccc23)cc1	58*	95*	50	-22	89*	91*	50*	93*	94*	101*	93*	94*
COC(=O)c1cc(COc2ccc3c4c(c(=O)oc3c2)CCCC4)c(C)o1	-6	6	9	-287	0	5	nt	nt	nt	nt	nt	nt
COc1ccc(-c2cn(CCC(=O)O)c(-c3ccncc3)n2)cc1	5	-1	nt	-132	-10	-9	nt	nt	nt	nt	nt	nt
CN(C)c1ccc(-c2nc3ccccc3n2C)cc1	82*	96*	88*	-261	89*	91*	88*	96*	98*	102*	98*	96*
CCCOCC(O)CC(Cc1ccccc1)C(=O)NN (centres undefined)	2	3	14	15	9	10	nt	nt	nt	nt	nt	nt
Cc1ccc(-n2nnc(-c3nccn3C)n2)cc1	71*	87*	55*	-10	86*	84*	53*	90*	90*	100*	97*	90*
COc1ccccc1N1CCN(Cc2cc(=O)c(OCC(=O)NC(C)C)co2)CC1	-21	10	nt	8	-3	1	nt	nt	nt	nt	nt	nt
CC(c1ccccc1)C(CC(=O)O)C(=O)Nc1ccc(Cl)c(Cl)c1 (centres undefined)	-3	-7	nt	14	0	8	nt	nt	nt	nt	nt	nt
COc1ccccc1S(=O)(=O)N(C)C[C@@H]1OCc2cn(nn2)CCCC(=O)N([C@@H](C)CO)C[C@H]1C	-19	nt	nt	3	nt	nt	nt	nt	nt	nt	nt	nt
COc1cccc(-c2noc(CCC(=O)NC3CCCCC3)n2)c1	21	-3	-1	12	1	-16	5	nt	nt	nt	nt	nt
Cc1ccc(-c2cc3c(nn2)-c2ccccc2C3=O)cc1	93*	99*	90*	49*	96*	96*	92*	85*	95*	99*	89*	8
COc1ccc(C2(C)NC(=O)N(CC(=O)Nc3ccc(C)cc3Br)C2=O)cc1OC (centres undefined)	10	-7	nt	5	-10	-26	nt	nt	nt	nt	nt	nt
COc1ccc2cc(-c3cc(C(=O)O)c4ccccc4n3)ccc2c1	95*	63*	96*	i	54*	83*	96*	73*	72*	88*	81*	40
SMILES	C8 TRAIL sens	SENP7 inh	PPC-1+TRAIL kill	SENP8 block-1	SENP8 block-2	SENP6 block	PPC-1 tox	SENP8 confirm	SENP6 confirm	SENP7 conf	Casp3 SENP sel	Luc interf
Cc1cccc(OCCn2c(NC(=O)c3ccco3)nc3ccccc32)c1	13	2	7	-115	-12	-17	13	nt	nt	nt	nt	nt
Cc1cccc(-c2nc(-c3ccncc3)no2)c1	17	82*	nt	22	79*	-5	nt	58*	84*	97*	85*	56*
Cc1ccc(C)c(NS(=O)(=O)c2cc(C(N)=O)ccc2C)c1	2	5	16	8	10	-4	-1	nt	nt	nt	nt	nt
Cc1ccccc1NC(=O)c1nnn(-c2ccc3c(c2)OCCO3)c1N	27	23	nt	8	17	32	nt	nt	nt	nt	nt	nt
Cc1[nH]c(=O)c(Cc2ccccc2)c(O)c1C#N	8	3	nt	13	-5	-13	nt	nt	nt	nt	nt	nt
Oc1ccc(N=Nc2ccc3c(c2)OCO3)c2ccccc12	nt	33	34	nt	20	3	32	nt	nt	nt	nt	nt
Cc1csc(NC(=O)c2cn3ccccc3n2)n1	85*	85*	80*	-5	70*	84*	78*	65*	86*	97*	95*	16
Fc1ccc(NC(=S)Nc2cccc3cnccc23)cc1	-2	77*	4	-100	89*	98*	-3	-1	17	2	-2	-3
C(=N\Nc1nc2ccccc2s1)/c1ccccn1	nt	100*	69*	nt	97*	97*	73*	100*	101*	104*	99*	40
O=C1c2ccccc2-c2nnc(-c3ccc(F)cc3)cc21	83*	99*	78*	42*	90*	83*	79*	86*	84*	82*	44	1
